Consider 35 compounds from PubChem BioAssay AID1494158 (National Center for Advancing Translational Sciences (NCATS), 2020).

Each structure is given as a SMILES string. Inconclusive results are not listed. Calls of active or inactive are those of the source. Calls follow the shape of the full dose curve.

A short description of this assay: VSV-G qHTS counterscreen for inhibitors of SARS-S pseudo-typed particle cell entry. The settings on record: VSV-G pseudotyped particle entry counterscreen, luciferase; series mostly up to 57.1 µM.
In the case of `Oc1c(Cl)cc(Cl)c(Cl)c1Cc1c(O)c(Cl)cc(Cl)c1Cl`, the Potency is 2.71 µM (active).

For the compound `CCCN1C[C@H](C)[C@@H](O)[C@](C)(O)[C@@H](CC)OC(=O)[C@H](C)[C@@H](O[C@H]2C[C@@](C)(OC)[C@@H](O)[C@H](C)O2)C(C)[C@@H](O[C@@H]2O[C@H](C)C[C@H](N(C)C)[C@H]2O)[C@](C)(O)C[C@H]1C` (stereo not given in full), the Potency entry was “inactive”.

Turning to `CCc1c2c(nc3ccc(OC(=O)N4CCC(N5CCCCC5)CC4)cc13)-c1cc3c(c(=O)n1C2)COC(=O)[C@]3(O)CC`, the Potency entry was “inactive”.

As for `COc1cc([C@@H]2c3cc4c(cc3C(O[C@@H]3O[C@@H]5CO[C@@H](c6cccs6)OC5[C@H](O)[C@H]3O)C3COC(=O)[C@@H]32)OCO4)cc(OC)c1O` (stereo not given in full), the Potency is 0.857 µM (active).

Consider `CC(CN(C)C)CN1c2ccccc2CCc2ccccc21` (stereo not given), for which the Potency entry was “inactive”.

With `Cc1cc(C(C#N)c2ccc(Cl)cc2)c(Cl)cc1NC(=O)c1cc(I)cc(I)c1O` (stereo not given), the Potency was 30.4 µM (active).

With `COc1cccc2c1C(=O)c1c(O)c3c(c(O)c1C2=O)C[C@@](O)(C(=O)CO)C[C@@H]3O[C@H]1C[C@H](N)[C@H](OC2CCCCO2)[C@H](C)O1` (stereo not given in full), the Potency is 9.61 µM (active).

As to `COc1cccc2c1C(=O)c1c(O)c3c(c(O)c1C2=O)C[C@@](O)(C(C)=O)C[C@@H]3O[C@H]1C[C@H](N)[C@H](O)[C@H](C)O1`, the Potency is 1.92 µM (active).

For `N#CC(c1ccc(Cl)cc1)c1c(Cl)cc(-n2ncc(=O)[nH]c2=O)cc1Cl` (stereo not given), the Potency was 10.8 µM (active).

For `CCn1cc(C(=O)O)c(=O)c2cc(F)c(N3CCNC(C)C3)c(F)c21` (stereo not given), the Potency result was “inactive”.

`CC[C@@H]([C@H](C)O)n1ncn(-c2ccc(N3CCN(c4ccc(OC[C@@H]5CO[C@@](Cn6cncn6)(c6ccc(F)cc6F)C5)cc4)CC3)cc2)c1=O`: the Potency was 6.81 µM (active).

For the compound `COc1cc2nccc(Oc3ccc(NC(=O)NC4CC4)c(Cl)c3)c2cc1C(N)=O`, the Potency is 17.1 µM (active).

Take `CCN(CC)CCNC(=O)c1c(C)[nH]c(/C=C2\C(=O)Nc3ccc(F)cc32)c1C`: the Potency is 17.1 µM (active).

In the case of `CN(C)CCOC(c1ccccc1)c1ccc(Br)cc1` (stereo not given), the Potency result is “inactive”.

Turning to `CCCCCCCCCCCC[n+]1ccc2ccccc2c1`, the Potency was 1.92 µM (active).

As to `Cc1cn([C@H]2C[C@H](N=[N+]=[N-])[C@@H](CO)O2)c(=O)[nH]c1=O`, the Potency is 3.41 µM (active).

`CC(C)OC(=O)[C@H](C)N[P@](=O)(CO[C@H](C)Cn1cnc2c(N)ncnc21)Oc1ccccc1`: the Potency is 0.242 µM (active).

As to `CCCCCCCCCCCCCC[n+]1ccc(C)cc1`, the Potency was 1.92 µM (active).

As for `C=CC1(C)CC(=O)C2(O)C(C)(O1)C(OC(C)=O)C(OC(=O)CCN(C)C)C1C(C)(C)CCC(O)C12C` (stereo not given), the Potency entry is “inactive”.

With `NCCNc1ccc(NCCN)c2c1C(=O)c1ccncc1C2=O`, the Potency was 3.41 µM (active).

As to `Cc1oncc1C(=O)Nc1ccc(C(F)(F)F)cc1`, the Potency result is “inactive”.

Turning to `Nc1nc(Cl)nc2c1ncn2C1CC(O)C(CO)O1` (stereo not given), the Potency was 5.41 µM (active).

On to `N=C(N)c1ccc(OCCCCCOc2ccc(C(=N)N)cc2)cc1`, for which the Potency was 21.5 µM (active).

`O=C1c2c(O)ccc(O)c2C(=O)c2c(NCCNCCO)ccc(NCCNCCO)c21`: the Potency was 0.171 µM (active).

Regarding `CC(C)C[C@H](NC(=O)[C@H](CCc1ccccc1)NC(=O)CN1CCOCC1)C(=O)N[C@@H](Cc1ccccc1)C(=O)N[C@@H](CC(C)C)C(=O)[C@@]1(C)CO1`, the Potency is 0.764 µM (active).

For the compound `CC(C)C(=O)Oc1ccc(CO)cc1[C@H](CCN(C(C)C)C(C)C)c1ccccc1`, the Potency is 27.1 µM (active).

In the case of `Cc1c(N)nc(C(CC(N)=O)NCC(N)C(N)=O)nc1C(=O)NC(C(=O)NC(C)C(O)C(C)C(=O)NC(C(=O)NCCc1nc(-c2nc(C(=O)NCCCN[C@@H](C)c3ccccc3)cs2)cs1)C(C)O)C(O[C@@H]1O[C@@H](CO)[C@@H](O)[C@H](O)[C@@H]1O[C@H]1O[C@H](CO)[C@@H](O)[C@H](OC(N)=O)[C@@H]1O)c1cnc[nH]1` (stereo not given in full), the Potency was 0.304 µM (active).

For `CC(C)(C)c1ccc(C(=O)CCCN2CCC(OC(c3ccccc3)c3ccccc3)CC2)cc1`, the Potency is 27.1 µM (active).

Turning to `CCC(C)(C)C(=O)O[C@H]1C[C@@H](C)C=C2C=C[C@H](C)[C@H](CC[C@@H]3C[C@@H](O)CC(=O)O3)[C@H]21`, the Potency is 1.21 µM (active).

In the case of `Cc1cc(-n2c(=O)[nH]c(=O)n(C)c2=O)ccc1Oc1ccc(S(=O)(=O)C(F)(F)F)cc1`, the Potency was 19.2 µM (active).

For the compound `CC[C@@]1(O)C(=O)OCc2c1cc1n(c2=O)Cc2cc3c(CN(C)C)c(O)ccc3nc2-1`, the Potency is 0.383 µM (active).

As to `COc1ccc2cc1Oc1ccc(cc1)C[C@H]1c3c(cc4c(c3Oc3cc5c(cc3OC)CCN(C)[C@@H]5C2)OCO4)CCN1C`, the Potency is 21.5 µM (active).

For `C/C=C(/C)C(=O)O[C@H]1C(C)=CC23C(=O)C(C=C(CO)[C@@H](O)[C@]12O)[C@H]1[C@@H](C[C@H]3C)C1(C)C` (stereo not given in full), the Potency was 0.215 µM (active).

Turning to `Cc1nnc(C(=O)NC(C)(C)c2nc(C(=O)NCc3ccc(F)cc3)c(O)c(=O)n2C)o1`, the Potency is 0.0171 µM (active).

In the case of `O=c1c(C2CC(c3ccc(-c4ccc(Br)cc4)cc3)Cc3ccccc32)c(O)sc2ccccc12` (stereo not given), the Potency is 15.2 µM (active).
